Assay results published in PubChem BioAssay (EPA / NIEHS).
Records with an inconclusive call do not appear. A structure can be active in one record and inactive in another. Activity calls are given as the source filed them. The calls were made as follows, unless noted: active = hit-call score of the fitted dose curve at least 0.9, where 1 is the maximum; inactive = score below 0.9.

Tests used:
[1] = CCTE_Shafer_MEA_dev_burst_rate: CCTE's Neural Network Formation Assay for Burst Rate, Shafer Lab (AID 2284042);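 as to AC50: potency for loss of burst rate below DMSO control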
In short: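 Rat primary cortical cultures on PEI/laminin MEA; compound from plating, re-dosed at DIV 5, 9 media change. Single-electrode bursts/recording length, well mean of active electrodes; AUC over DIV 5–12 recordings; loss-of-signal vs DMSO.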

[2] = CCTE_Shafer_MEA_dev_per_burst_interspike_interval: CCTE's Neural Network Formation Assay for Burst Interspike Interval, Shafer Lab (AID 2284044);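 also: mean spike spacing inside bursts as AUC over recordings on days 5 7 9 12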;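 as to AC50: potency for a decrease of within-burst interspike interval below DMSO level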
In short: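 Rat cortical primary cultures, 16 electrodes/well; compound from plating, renewed with full media change DIV 5 and 9. Spikes via adaptive detector; per-burst ISI well-mean over active bursting electrodes; AUC of DIV 5/7/9/12 recordings; loss-direction fit vs DMSO.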

[3] = CCTE_Shafer_MEA_dev_burst_duration_mean: CCTE's Neural Network Formation Assay for Mean Burst Duration, Shafer Lab (AID 2284045);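 as to AC50: curve fitted for loss meaning shorter burst duration than DMSO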
In short: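 Primary rat cortical neurons on PEI-coated 16-electrode MEA wells, exposed from plating through day 12 with compound renewed at DIV 5 and 9; spontaneous activity recorded days 5, 7, 9, 12. Well-mean burst duration collapsed as trapezoidal AUC, fitted for loss versus DMSO.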

[4] = CCTE_Shafer_MEA_dev_inter_network_spike_interval_mean: CCTE's Neural Network Formation Assay for Mean Inter-network Spike Interval, Shafer Lab (AID 2284047);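 as to AC50: potency for a decrease in mean inter-network spike interval below DMSO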
In short: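 Primary rat cortical neurons on PEI-coated 48-well MEAs (16 electrodes/well) were exposed from plating day 0 to DIV 12, with dosing renewed at DIV 5 and 9. Recordings at DIV 5, 7, 9, 12 were collapsed by trapezoidal AUC, loss-of-signal fit vs DMSO.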

[5] = CCTE_Shafer_MEA_dev_network_spike_number: CCTE's Neural Network Formation Assay for Number of Network Spikes, Shafer Lab (AID 2284048);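 also: synchronized bursts across electrodes counted on days 5 7 9 12 and integrated as AUC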;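 as to AC50: fit as a loss of signal meaning fewer network spikes than DMSO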
In short: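 Primary rat cortical neurons were seeded at 1.5 x 10^5 cells/well on PEI-coated 16-electrode MEA wells with laminin, exposed from plating day 0, compound renewed at DIV 5 and 9. Network spikes were recorded on days 5, 7, 9, 12 and summarized as trapezoidal AUC versus DMSO.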

[6] = CCTE_Shafer_MEA_dev_network_spike_peak: CCTE's Neural Network Formation Assay for Mean Number of Electrodes in Network Spike, Shafer Lab (AID 2284049);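 as to AC50: fitted for loss of signal meaning fewer electrodes in network spikes than DMSO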
In short: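 Continuous 12-day exposure of rat cortical cultures, starting at plating, on MEA plates. Endpoint: electrodes participating in network-spike peaks, AUC across DIV 5–12, DMSO as negative control.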

[7] = system: DIO2 (gene 1734); assay: CCTE_GLTED_hDIO2: CCTE's human Deiodinase 2 (DIO2) Inhibition Assay, Great Lakes Toxicology and Ecology Division (GLTED) Lab (AID 2284050; active = hit-call score of the fitted dose curve at least 0.9, where 1 is the maximum)
In short: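 Cell-free human DIO2 enzyme was incubated with test chemical for 3 h; iodide liberated from substrate was then quantified by the Sandell-Kolthoff reaction (absorbance), run in triplicate. Loss of signal versus DMSO baseline indicated inhibition.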

[8] = CCTE_Shafer_MEA_dev_spike_duration_mean: CCTE's Neural Network Formation Assay for Mean Spike Duration, Shafer Lab (AID 2284051);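 also: mean network spike duration pooled as area under curve over DIV 5 to 12 recordings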;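 as to AC50: potency for a decrease in mean network spike duration versus DMSO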
In short: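 Rat cortical primary cultures, 48-well MEA (16 electrodes/well); compound from plating, renewed DIV 5, 9. Network spike duration (AxIS adaptive detector) recorded DIV 5/7/9/12, combined as trapezoidal AUC; loss direction vs DMSO.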

[9] = CCTE_Shafer_MEA_dev_network_spike_duration_std: CCTE's Neural Network Formation Assay for Standard Deviation of Network Spike Duration, Shafer Lab (AID 2284052);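 also: area under curve of spike duration SD across recording days 5 to 12; hits are decreases in network spike duration SD versus DMSO vehicle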
In short: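 Rat cortical cultures, 1.5 x 10^5 cells/well, exposed continuously from plating to DIV 12 with media/compound renewal at DIV 5, 9. Spontaneous activity recorded DIV 5/7/9/12, AxIS adaptive spike detector; AUC across days; negative direction vs DMSO.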

[10] = CCTE_Shafer_MEA_dev_per_network_spike_spike_number_mean: CCTE's Neural Network Formation Assay for Mean Number of Spikes in a Network Spike, Shafer Lab (AID 2284053);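 as to AC50: fitted as decrease in spikes per network spike relative to DMSO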
In short: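 Rat cortical primary cultures on 48-well MEA; compound from day 0, re-dosed with full media change DIV 5, 9. Recorded DIV 5, 7, 9, 12; spikes in 0.05 s window at network-spike peak ÷ total network spikes; AUC; loss vs DMSO.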

[11] = system: DIO3 (gene 1735); assay: CCTE_GLTED_hDIO3: CCTE's human Deiodinase 3 (DIO3) Inhibition Assay, Great Lakes Toxicology and Ecology Division (GLTED) Lab (AID 2284055; active = hit-call score of the fitted dose curve at least 0.9, where 1 is the maximum;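 also: potency is for inhibition seen as loss of released iodide signal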)
In short: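 Cell-free assay with human DIO3 enzyme produced by adenovirus expression; enzyme incubated with test chemical for 3 hours. Liberated iodide then measured by Sandell-Kolthoff absorbance; loss of signal versus DMSO baseline indicates inhibition, run in triplicate.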

[12] = CCTE_Shafer_MEA_dev_LDH: CCTE's Lactate Dehydrogenase Assay for Cytotoxicity in the Neural Network Formation Assay, Shafer Lab (AID 2284068; active = hit-call score of the fitted dose curve at least 0.9, where 1 is the maximum;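 also: exposure for twelve days from plating with re-dosing on DIV 5 and 9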)
In short: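 Rat cortical primary neurons, MEA culture; dosing day 0–12, full medium plus compound exchange DIV 5, 9. Read-out: LDH enzyme activity, spectrophotometric. DMSO = negative control/baseline; signal loss → cytotoxicity.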

[13] = CCTE_Shafer_MEA_dev_AB: CCTE's Alamar Blue Assay for Cytotoxicity in the Neural Network Formation Assay, Shafer Lab (AID 2284083; active = hit-call score of the fitted dose curve at least 0.9, where 1 is the maximum;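 also: resazurin reduction fluorescence as viability of cultured neurons; twelve days of exposure from plating with re-dosing on DIV 5 and 9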)
In short: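 Rat cortical primary cultures, 1.5 x 10^5 cells/well on MEA; continuous compound exposure over 12 days of network development, re-dosed with full medium change DIV 5 and 9. Alamar Blue fluorescence; loss of signal = cytotoxicity vs DMSO baseline.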

[14] = CCTE_Shafer_MEA_dev_mutual_information_norm: CCTE's Neural Network Formation Assay for Mutual Information Normalization, Shafer Lab (AID 2284091);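 as to AC50: mutual information between electrodes summarised as area under curve across four recording days; potency is for a decrease in mutual information relative to DMSO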
In short: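 Rat cortical cultures, 48-well MEA, continuous exposure DIV 0–12 with full media/compound change DIV 5 and 9. Readout: inter-electrode mutual information, AxIS adaptive spike detection; AUC across DIV 5/7/9/12 recordings; DMSO baseline, negative fitting direction.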

[15] = CCTE_Shafer_MEA_dev_correlation_coefficient_mean: CCTE's Neural Network Formation Assay for Mean Correlation Coefficient, Shafer Lab (AID 2284093);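 as to AC50: well mean pairwise spike train correlation integrated as AUC over recording days 5 to 12; potency fitted for loss of correlation relative to DMSO vehicle wells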
In short: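 Rat cortical cultures, 1.5 x 10^5 cells/well, dosed from day 0 for 12 days. Spontaneous spikes recorded DIV 5/7/9/12; electrode-pair correlation coefficients averaged, AUC taken. Fit in loss direction vs DMSO.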

[16] = CCTE_Shafer_MEA_dev_bursting_electrodes_number: CCTE's Neural Network Formation Assay for Number of Bursting Electrodes, Shafer Lab (AID 2284043; active = hit-call score of the fitted dose curve at least 0.9, where 1 is the maximum;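 as to AC50: potency is for loss of bursting electrodes relative to DMSO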)
In short: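 Primary rat cortical neurons were cultured on PEI-coated 48-well MEA plates (16 electrodes/well) and exposed from plating through day 12, with compound renewed at feeds on DIV 5 and 9. Electrodes bursting ≥1 per 2 min were counted on DIV 5, 7, 9, 12; trapezoidal AUC taken.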

[17] = CCTE_Shafer_MEA_acute_AB: CCTE's Alamar Blue Assay for Cytotoxicity in the Neural Acute Assay, Shafer Lab (AID 2284069; active = hit-call score of the fitted dose curve at least 0.9, where 1 is the maximum;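 also: active compounds lower the viability signal compared with DMSO wells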)
In short: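 Read-out: resazurin fluorescence (ex 544, em 590 nm) after CTB reagent at 1:6 dilution in fresh media. Cells: primary rat cortical neuron networks, DIV 13 or 15, chemically exposed on MEA plates; DMSO as negative control/baseline.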

[18] = CCTE_Shafer_MEA_acute_LDH: CCTE's Lactate Dehydrogenase Assay for Cytotoxicity in the Neural Acute Assay, Shafer Lab (AID 2284086; active = hit-call score of the fitted dose curve at least 0.9, where 1 is the maximum;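 also: active means LDH release rises above DMSO vehicle level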)
In short: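 Primary rat cortical neurons on 48-well MEA plates, treated on day 13 or 15 post-plating. After the 40-min recording with compound, medium LDH release was read by absorbance at 490 nm. Gain of signal was fitted against DMSO negative control.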

[19] = UKN5_HCS_SBAD2_cell_viability: Viability Assessment in the University of Konstanz (UKN) Leist Lab Neurite Outgrowth Assay in human iPSC-derived immature Dorsal Root Ganglia Neurons (UKN5) (AID 2284056)
In short: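 iPSC-derived immature peripheral neurons (SBAD2) seeded on Matrigel with CHIR99021, SU5402 and DAPT, dosed 1 h later for 24 h. Viability from Hoechst H-33342 and calcein-AM live staining, high-content imaging; bidirectional fit versus DMSO.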

[20] = UKN5_HCS_SBAD2_neurite_outgrowth: University of Konstanz (UKN) Leist Lab Neurite Outgrowth Assay in human iPSC-derived immature Dorsal Root Ganglia Neurons (UKN5) (AID 2284070); conditions: actives raise or lower the signal
In short: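 Human iPSC-derived immature DRG neurons (SBAD2) on Matrigel with CHIR99021 (1.5 uM), SU5402 (5 uM), DAPT (5 uM); compounds added 1 h post-seeding for 24 h. Calcein-AM neurite area imaged; bidirectional fit vs DMSO.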

Measured: AC50

O=C(O)C(F)(F)OC(F)(F)C(F)(F)OC(F)(F)C(F)(F)OC(F)(F)C(F)(F)C(F)(F)C(F)(F)F
active: [7] 60500 nM | [11] 37100 nM
not listed: [16] | [17] | [18] | [19] | [20]
inactive: all other assays above

O=P(O)(O)CCC(F)(F)C(F)(F)C(F)(F)C(F)(F)C(F)(F)C(F)(F)F
not listed: [7] | [11] | [16] | [17] | [18] | [19] | [20]
inactive: all other assays above

CC(=O)Nc1ccc(O)cc1
active: [16] 82.4 nM | [3] 22500 nM
inactive: [1] | [16] | [2] | [3] | [4] | [5] | [6] | [8] | [9] | [10] | [12] | [17] | [13] | [18] | [14] | [15]

O=C(F)C(F)(F)C(F)(F)C(F)(F)C(F)F
not listed: [7] | [11] | [12] | [17] | [18] | [19] | [20]
inactive: all other assays above

CCCCCCCCCCCC
active: [7] 24500 nM | [11] 22700 nM
inactive: [18]

COC(=O)C(F)(F)C(F)(F)C(F)(F)F
not listed: [7] | [11] | [12] | [13] | [17] | [18] | [19] | [20]
inactive: all other assays above

Oc1ccc(Cc2ccccc2O)cc1
inactive: [17] | [18]

O=C(C=C(O)C(F)(F)F)C(F)(F)F
not listed: [7] | [11] | [13] | [17] | [18] | [19] | [20]
inactive: all other assays above

N=C(N)c1ccc(OCCCCCOc2ccc(C(=N)N)cc2)cc1
inactive: [17] | [18]

O=C(OC(=O)C(F)(F)C(F)(F)F)C(F)(F)C(F)(F)F
not listed: [7] | [11] | [12] | [17] | [18] | [19] | [20]
inactive: all other assays above

CCC(C)c1ccccc1O (stereo not drawn)
inactive: [17]

C=CC(F)(F)C(F)(F)C(F)(F)C(F)(F)F
not listed: [7] | [11] | [12] | [17] | [18] | [19] | [20]
inactive: all other assays above

Oc1c(Cl)cc(Cl)cc1Sc1cc(Cl)cc(Cl)c1O
inactive: [17] | [18]

CCCCCCCCCCCCOS(=O)(=O)O
active: [7] 101000 nM | [11] 99600 nM

CCCCCCCCCC=CCC1CC(=O)OC1=O (stereo not drawn)
active: [7] 64300 nM | [11] 27200 nM

CC(C)c1c(C(=O)Nc2ccccc2)c(-c2ccccc2)c(-c2ccc(F)cc2)n1CC[C@@H](O)C[C@@H](O)CC(=O)O
active: [1] 8.94 nM | [16] 9.22 nM | [2] 25.5 nM | [3] 10.5 nM | [4] 7.22 nM | [5] 5.74 nM | [6] 6.41 nM | [8] 4.74 nM | [9] 2.68 nM | [10] 8.16 nM | [12] 1.48 nM | [13] 25.8 nM | [14] 7.93 nM | [15] 8.05 nM

CCCCc1oc2ccccc2c1C(=O)c1cc(I)c(OCCN(CC)CC)c(I)c1
inactive: [17] | [18]

CN(Cc1cnc2nc(N)nc(N)c2n1)c1ccc(C(=O)N[C@@H](CCC(=O)O)C(=O)O)cc1
active: [1] 36.5 nM | [16] 20.9 nM | [2] 2980 nM | [3] 72.8 nM | [4] 30.8 nM | [5] 25.8 nM | [6] 27.9 nM | [8] 34.3 nM | [9] 42.2 nM | [10] 25.8 nM | [12] 8.02 nM | [13] 38.9 nM | [14] 19.1 nM | [15] 18.9 nM

O=CC(F)(F)C(F)(F)C(F)(F)F
not listed: [7] | [11] | [12] | [17] | [18] | [19] | [20]
inactive: all other assays above

NC(=NCCCCCCN=C(N)/N=C(\N)Nc1ccc(Cl)cc1)/N=C(\N)Nc1ccc(Cl)cc1
active: [7] 13000 nM | [11] 2650 nM

CCCCCCCCCCCCOC(=O)c1cc(O)c(O)c(O)c1
active: [7] 82000 nM | [11] 6660 nM

O=C(CCCN1CCC(O)(c2ccc(Cl)cc2)CC1)c1ccc(F)cc1
active: [1] 531 nM | [16] 1650 nM | [2] 1780 nM | [3] 1290 nM | [5] 568 nM | [6] 2020 nM | [8] 1780 nM | [9] 1880 nM | [10] 753 nM | [19] 55600 nM | [12] 7350 nM | [20] 20200 nM | [14] 163 nM | [15] 1740 nM
inactive: [4] | [13] | [18]
